# ChEMBL document CHEMBL3433997, “St. Jude Leishmania screening dataset” (2016)
# Target: Solute carrier family 2, facilitated glucose transporter member 1 (Homo sapiens) (UniProt P11166)
# Assay: ST_JUDE_LEISH: Cytotoxicity at 2uM final concentration against transgenic Leishmania Mexicana promastigotes LmGLUT1 that are glucose transport deficient and complemented with the human glucose transporter GLUT1. Activity is measured by DNA content using SYBR green in vitro
# Assay type: functional
# Sequence of Solute carrier family 2, facilitated glucose transporter member 1 (Homo sapiens) (P11166 whole entry): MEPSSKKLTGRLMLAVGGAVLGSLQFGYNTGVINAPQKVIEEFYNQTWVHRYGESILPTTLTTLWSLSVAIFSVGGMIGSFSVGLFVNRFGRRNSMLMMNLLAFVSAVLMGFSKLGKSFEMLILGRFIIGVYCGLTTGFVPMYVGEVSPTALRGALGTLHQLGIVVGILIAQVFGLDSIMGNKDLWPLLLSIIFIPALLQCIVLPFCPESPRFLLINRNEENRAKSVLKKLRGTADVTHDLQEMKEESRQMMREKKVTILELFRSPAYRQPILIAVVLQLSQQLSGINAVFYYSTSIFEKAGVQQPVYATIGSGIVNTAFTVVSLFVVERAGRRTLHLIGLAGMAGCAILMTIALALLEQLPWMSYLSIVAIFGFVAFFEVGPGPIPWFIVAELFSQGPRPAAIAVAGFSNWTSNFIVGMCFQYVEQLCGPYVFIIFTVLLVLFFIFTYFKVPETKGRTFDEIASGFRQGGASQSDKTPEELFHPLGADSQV
row,SMILES,inhibition [%]
1,Cc1cccc2nc(-c3ccc(-c4ccc(NC(=O)C(C)CN(C)C)cc4)cc3)[nH]c12 (stereo not given),11.2
2,O=C(N[C@H]1CCN(Cc2ccc(OCCCN3CCCCC3)cc2)C1)c1cc(Cl)cc(Cl)c1,1.71
3,O=[N+]([O-])c1ccc(C(O)CNCCc2ccccc2)cc1OCc1ccccc1 (stereo not given),14.1
4,COc1ccc(-c2cc3nc4c(c(NCCCn5ccnc5)n3n2)CCCC4)cc1,1.31
5,O=C(Nc1ccc(Cl)cn1)c1sc2ccccc2c1O,3.18
6,CC(C)C(C(=O)n1ncc2c3c(N)nc(N)nc3ccc21)C(C)C,87.4
7,O=C1CCCN1CCCNCc1ccc(-c2ccc(-c3nc4cc(C(F)(F)F)ccc4[nH]3)s2)cc1,4.04
8,O=C(Nc1ccc(OC2CCN(Cc3ccsc3)C2)c(Cl)c1)c1ccc(F)cc1 (stereo not given),0.29
9,C=CCNS(=O)(=O)c1ccc(NC(=O)C(C)Oc2ccc([N+](=O)[O-])cc2)cc1 (stereo not given),1.52
10,Cc1cc(OCCCN2CCC(NS(=O)(=O)c3ccc(Cl)c(Cl)c3)CC2)c2ccccc2n1,4.28
11,Cc1cccc(C)c1CNc1ccnc2cc(Br)ccc12,9.73
12,COc1ccc2nccc([C@@H](O)CN3CCC(NCc4cc5c(cc4F)SCC(=O)N5)CC3)c2n1,9.08
13,Cc1cccc(Nc2nc(C)cc(N3CCCN(CC4CCCCC4)CC3)n2)c1,-2.84
14,CCCCc1ccccc1NS(=O)(=O)c1ccc(OC)c(N2CCNCC2)c1,-0.96
15,CN(C)CC(=O)N(Cc1ccc(Cl)c(Cl)c1)Cc1csc(-c2ccc(CNCc3ccccc3)cc2)n1,3.28
16,O=C(Cc1ccccc1)NC1CCN(c2ccnc3cc(Cl)ccc23)C1 (stereo not given),2.05
17,CCCCC(CCCC)CN1C(=O)C(c2ccccc2)(c2ccccc2)N=C1N,1.9
18,CC(CCCCCC(=O)Nc1ccc(CC(C)NCCc2cccc(Cl)c2)cc1)NCCc1cccc(Cl)c1 (stereo not given),12.9
19,Nc1c(Cl)cc(C(O)CNCCCCCOCCc2ccccc2)cc1C(F)(F)F (stereo not given),8.73
20,CC(C)CNCc1ccc(-c2cccc(CN(CCCN3CCN(C)CC3)C(=O)/C=C/c3ccccc3)c2)cc1,5.83

row,SMILES,inhibition [%]
1,COc1ccc2nccc(N3CCN(CCNCc4ccc5c(n4)NC(=O)CO5)CC3)c2c1,8.8
2,Cc1cccc2nc(-c3ccc(-c4cccc(CN5CCN(c6ccc(C#N)cn6)CC5)c4)s3)[nH]c12,0.91
3,O=C(/C=C/c1ccc(Cl)cc1)NCCCCCN1CCC(C(=O)Nc2ccc(Cl)c(Cl)c2)CC1,-0.38
4,CC1=C(C(=O)Nc2cc3cn[nH]c3cc2F)C(c2cccc(O)c2F)CC(=O)N1 (stereo not given),-2.25
5,Cc1ccc2[nH]c3ccccc3c(=O)c2c1,0.1
6,COc1ccc2ncc(F)c(CCN3CCC(CNC(=O)C(=O)c4c[nH]c5ccccc45)CC3)c2n1,6.8
7,CCCCN(Cc1cnccc1-c1ccc(Br)cc1)c1ccc(C(O)(C(F)(F)F)C(F)(F)F)cc1,3.94
8,CC(C)(NCc1ncc[nH]1)c1nc(-c2ccc(Cl)c(O)c2)c(-c2ccncc2)[nH]1,2.76
9,O=[N+]([O-])c1ccc2c(c1)c1ccccc1n2Cc1ccccc1O,0.12
10,COc1ccc(COc2c(OC)cc(Cc3cnc(N)nc3N)cc2OC)cc1,5.65
11,COc1ccc(-c2cccc(NC(=O)c3cccc(C#N)c3)c2)cc1CN1CCCC1,12.1
12,COc1cc(C)ccc1N1CCN(CCCCNC(=O)c2ccc(NC(=O)c3ccc(Cl)cc3)cc2)CC1,6.85
13,CC(CCON1C(N)=NC(N)=NC1(C)C)c1ccc(Cl)cc1 (stereo not given),21.4
14,O=C(Nc1ccc(F)cc1)NC1CCN(c2ccnc3ccccc23)C1 (stereo not given),3.76
15,COc1ccc(-c2nc(NC(=O)Cc3coc4cc(OC)ccc34)sc2C)cc1,-1.68
16,N#Cc1cc(C(=O)Nc2ccccc2)c(N)nc1SCC(=O)Nc1ccc(Br)cc1,8.21
17,N#Cc1ccc(N2CCN(Cc3cccc(-c4cccc(-c5nc6cc(C(F)(F)F)ccc6[nH]5)c4)c3)CC2)nc1,0.03
18,COc1cc2ccccc2c(OC)c1CNCCCCCCNCc1c(OC)cc2ccccc2c1OC,11.1
19,O=C(CCCCCNC(=O)c1ccc(O)c(-c2ccc(Cl)c(Cl)c2)c1)NCCN1CCCC1,1.19
20,CCNc1cc(C(=O)N[C@@H](Cc2ccco2)[C@H](O)CNC2CCCCC2)cc(N2CCCCS2(=O)=O)c1,1.99

# Target: Hexose transporter 1 (Plasmodium falciparum) (UniProt O97467)
# Assay: ST_JUDE_LEISH: Cytotoxicity at 2uM final concentration against transgenic Leishmania Mexicana promastigotes LmPfHT that are glucose transport deficient and complemented with the Plasmodium falciparum hexose transporter. Activity is measured by DNA content using SYBR green in vitro
# Assay type: functional
row,SMILES,inhibition [%]
1,Cc1cccc2nc(-c3ccc(-c4ccc(NC(=O)C(C)CN(C)C)cc4)cc3)[nH]c12 (stereo not given),9.44
2,O=C(N[C@H]1CCN(Cc2ccc(OCCCN3CCCCC3)cc2)C1)c1cc(Cl)cc(Cl)c1,7.28
3,O=[N+]([O-])c1ccc(C(O)CNCCc2ccccc2)cc1OCc1ccccc1 (stereo not given),14
4,COc1ccc(-c2cc3nc4c(c(NCCCn5ccnc5)n3n2)CCCC4)cc1,1.92
5,O=C(Nc1ccc(Cl)cn1)c1sc2ccccc2c1O,3.43
6,CC(C)C(C(=O)n1ncc2c3c(N)nc(N)nc3ccc21)C(C)C,86.9
7,O=C1CCCN1CCCNCc1ccc(-c2ccc(-c3nc4cc(C(F)(F)F)ccc4[nH]3)s2)cc1,1.98
8,O=C(Nc1ccc(OC2CCN(Cc3ccsc3)C2)c(Cl)c1)c1ccc(F)cc1 (stereo not given),0.51
9,C=CCNS(=O)(=O)c1ccc(NC(=O)C(C)Oc2ccc([N+](=O)[O-])cc2)cc1 (stereo not given),1.56
10,Cc1cc(OCCCN2CCC(NS(=O)(=O)c3ccc(Cl)c(Cl)c3)CC2)c2ccccc2n1,4.69
11,Cc1cccc(C)c1CNc1ccnc2cc(Br)ccc12,8.34
12,COc1ccc2nccc([C@@H](O)CN3CCC(NCc4cc5c(cc4F)SCC(=O)N5)CC3)c2n1,7.72
13,Cc1cccc(Nc2nc(C)cc(N3CCCN(CC4CCCCC4)CC3)n2)c1,1.98
14,CCCCc1ccccc1NS(=O)(=O)c1ccc(OC)c(N2CCNCC2)c1,-3.65
15,CN(C)CC(=O)N(Cc1ccc(Cl)c(Cl)c1)Cc1csc(-c2ccc(CNCc3ccccc3)cc2)n1,0.77
16,O=C(Cc1ccccc1)NC1CCN(c2ccnc3cc(Cl)ccc23)C1 (stereo not given),2.03
17,CCCCC(CCCC)CN1C(=O)C(c2ccccc2)(c2ccccc2)N=C1N,1.66
18,CC(CCCCCC(=O)Nc1ccc(CC(C)NCCc2cccc(Cl)c2)cc1)NCCc1cccc(Cl)c1 (stereo not given),10.6
19,Nc1c(Cl)cc(C(O)CNCCCCCOCCc2ccccc2)cc1C(F)(F)F (stereo not given),4.17
20,CC(C)CNCc1ccc(-c2cccc(CN(CCCN3CCN(C)CC3)C(=O)/C=C/c3ccccc3)c2)cc1,5.21

row,SMILES,inhibition [%]
1,COc1ccc2nccc(N3CCN(CCNCc4ccc5c(n4)NC(=O)CO5)CC3)c2c1,8.24
2,Cc1cccc2nc(-c3ccc(-c4cccc(CN5CCN(c6ccc(C#N)cn6)CC5)c4)s3)[nH]c12,-1.69
3,O=C(/C=C/c1ccc(Cl)cc1)NCCCCCN1CCC(C(=O)Nc2ccc(Cl)c(Cl)c2)CC1,-2.11
4,CC1=C(C(=O)Nc2cc3cn[nH]c3cc2F)C(c2cccc(O)c2F)CC(=O)N1 (stereo not given),-3.23
5,Cc1ccc2[nH]c3ccccc3c(=O)c2c1,1.92
6,COc1ccc2ncc(F)c(CCN3CCC(CNC(=O)C(=O)c4c[nH]c5ccccc45)CC3)c2n1,7.49
7,CCCCN(Cc1cnccc1-c1ccc(Br)cc1)c1ccc(C(O)(C(F)(F)F)C(F)(F)F)cc1,3.75
8,CC(C)(NCc1ncc[nH]1)c1nc(-c2ccc(Cl)c(O)c2)c(-c2ccncc2)[nH]1,3.34
9,O=[N+]([O-])c1ccc2c(c1)c1ccccc1n2Cc1ccccc1O,1.04
10,COc1ccc(COc2c(OC)cc(Cc3cnc(N)nc3N)cc2OC)cc1,5.76
11,COc1ccc(-c2cccc(NC(=O)c3cccc(C#N)c3)c2)cc1CN1CCCC1,15.9
12,COc1cc(C)ccc1N1CCN(CCCCNC(=O)c2ccc(NC(=O)c3ccc(Cl)cc3)cc2)CC1,6.83
13,CC(CCON1C(N)=NC(N)=NC1(C)C)c1ccc(Cl)cc1 (stereo not given),29.5
14,O=C(Nc1ccc(F)cc1)NC1CCN(c2ccnc3ccccc23)C1 (stereo not given),3.71
15,COc1ccc(-c2nc(NC(=O)Cc3coc4cc(OC)ccc34)sc2C)cc1,0.45
16,N#Cc1cc(C(=O)Nc2ccccc2)c(N)nc1SCC(=O)Nc1ccc(Br)cc1,5.88
17,N#Cc1ccc(N2CCN(Cc3cccc(-c4cccc(-c5nc6cc(C(F)(F)F)ccc6[nH]5)c4)c3)CC2)nc1,0.73
18,COc1cc2ccccc2c(OC)c1CNCCCCCCNCc1c(OC)cc2ccccc2c1OC,7.88
19,O=C(CCCCCNC(=O)c1ccc(O)c(-c2ccc(Cl)c(Cl)c2)c1)NCCN1CCCC1,0.7
20,CCNc1cc(C(=O)N[C@@H](Cc2ccco2)[C@H](O)CNC2CCCCC2)cc(N2CCCCS2(=O)=O)c1,2.4
